# Experimental data published in the supplement of paper PMC8728848.
# The sample as a whole holds a higher share of the strongest signals than the screen did.
# B1: Gal 3 (Homo sapiens), P17931 (protein)
# chain: MADNFSLHDALSGSGNPNPQGWPGAWGNQPAGAGGYPGASYPGAYPGQAPPGAYPGQAPPGAYHGAPGAYPGAPAPGVYPGPPSGPGAYPSSGQPSAPGAYPATGPYGAPAGPLIVPYNLPLPGGVVPRMLITILGTVKPNANILDFQRGNDVAFHFNPRFNENNRRVIVCNTKLDNNWAREERQSVFPFESGKPFKIQVLVEPDHFKVAVNDAHLLQYNHRVKKLNEISKLGISGDIDLTSASYTMI
# How the values were obtained:
# Test in all cases: glycan array binding signal (z-score within array); higher = stronger binding
# Conditions in all cases: glycan notation: IUPAC condensed, linker removed; mutation: G182A
# [1] = biological target: Fuc(a1-2)Gal(b1-4)GlcNAc
# Outline: (§1)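 Glycan array binding is given as a within-array Z-score, which can be read as non-binding when negative. The arrays, 3228 of them, came from the Consortium for Functional Glycomics database and were retained only where the protein sequence was available. Z-scores were averaged across arrays of the same protein sequence at different concentrations or buffers and across linkers.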
# [2] = biological target: Fuc(a1-2)Gal(b1-4)GlcNAc(b1-3)Gal(b1-4)GlcNAc(b1-3)Gal(b1-4)GlcNAc
# Outline: as §1
# [3] = biological target: Fuc(a1-2)Gal(b1-4)GlcNAc(b1-3)GalNAc
# Outline: as §1
# [4] = biological target: Fuc(a1-2)[Gal(a1-3)]Gal(b1-4)GlcNAc
# Outline: as §1
# [5] = biological target: Fuc(a1-2)[Gal(a1-3)]Gal(b1-4)GlcNAc(b1-2)Man(a1-3)[Fuc(a1-2)[Gal(a1-3)]Gal(b1-4)GlcNAc(b1-2)Man(a1-6)]Man(b1-4)GlcNAc(b1-4)GlcNAc
# Outline: as §1
# [6] = biological target: Fuc(a1-2)[GalNAc(a1-3)]Gal(b1-4)GlcNAc(b1-2)Man(a1-3)[Fuc(a1-2)[GalNAc(a1-3)]Gal(b1-4)GlcNAc(b1-2)Man(a1-6)]Man(b1-4)GlcNAc(b1-4)GlcNAc
# Outline: as §1
# [7] = biological target: Fuc(a1-2)[GalNAc(a1-3)]Gal(b1-4)GlcNAc(b1-3)Gal(b1-4)GlcNAc(b1-3)Gal(b1-4)GlcNAc
# Outline: as §1
# [8] = biological target: Fuc(a1-3)[Gal(b1-4)]GlcNAc(b1-2)Man(a1-3)[Fuc(a1-3)[Gal(b1-4)]GlcNAc(b1-2)Man(a1-6)]Man(b1-4)GlcNAc(b1-4)GlcNAc
# Outline: as §1
# [9] = biological target: Fuc(a1-3)[Gal(b1-4)]GlcNAc(b1-3)Gal(b1-3)[Fuc(a1-4)]GlcNAc
# Outline: as §1
# [10] = biological target: Gal(a1-3)GalNAc
# Outline: as §1
# [11] = biological target: Gal(a1-4)Gal(b1-4)Glc
# Outline: as §1
# [12] = biological target: Gal(b1-3)GalNAc(b1-4)Gal(b1-4)Glc
# Outline: as §1
# [13] = biological target: Gal(b1-4)GlcNAc(b1-2)Man(a1-6)[Man(a1-3)]Man(b1-4)GlcNAc(b1-4)GlcNAc
# Outline: as §1
# [14] = biological target: Gal(b1-4)GlcNAc(b1-3)Gal(b1-4)GlcNAc(b1-3)Gal(b1-4)GlcNAc
# Outline: as §1
# [15] = biological target: Gal(b1-4)GlcNAc(b1-6)Gal(b1-4)GlcNAc
# Outline: as §1
# [16] = biological target: Gal3S(b1-3)[Fuc(a1-4)]GlcNAc
# Outline: as §1
# [17] = biological target: GalNAc(a1-3)Gal
# Outline: as §1
# [18] = biological target: GalNAc(b1-3)Gal(a1-6)Gal(b1-4)Glc
# Outline: as §1
# [19] = biological target: GlcNAc(a1-4)Gal(b1-4)GlcNAc(b1-3)Gal(b1-4)GlcNAc(b1-3)Gal(b1-4)GlcNAc
# Outline: as §1
# [20] = biological target: GlcNAc(b1-3)Gal(b1-4)GlcNAc(b1-3)Gal(b1-4)GlcNAc
# Outline: as §1
# [21] = biological target: GlcNAc3Prop(b1-4)GlcNAc
# Outline: as §1
# [22] = biological target: Man(a1-2)Man(a1-3)Man
# Outline: as §1
# [23] = biological target: Man(a1-2)Man(a1-3)[Man(a1-2)Man(a1-6)]Man
# Outline: as §1
# [24] = biological target: Neu5Ac(a2-3)Gal(b1-3)[Fuc(a1-4)]GlcNAc(b1-3)Gal(b1-3)[Fuc(a1-4)]GlcNAc
# Outline: as §1
# [25] = biological target: Neu5Ac(a2-3)Gal(b1-4)GlcNAc(b1-2)Man(a1-3)[Neu5Ac(a2-6)Gal(b1-4)GlcNAc(b1-2)Man(a1-6)]Man(b1-4)GlcNAc(b1-4)GlcNAc
# Outline: as §1
# [26] = biological target: Neu5Ac(a2-3)GalNAc
# Outline: as §1
# [27] = biological target: Neu5Ac(a2-6)Gal(b1-4)Glc
# Outline: as §1
# [28] = biological target: Neu5Ac(a2-6)Gal(b1-4)GlcNAc
# Outline: as §1
# [29] = biological target: Neu5Ac(a2-6)Gal(b1-4)GlcNAc(b1-3)GalNAc
# Outline: as §1
# [30] = biological target: Neu5Ac(a2-6)GlcNAc(b1-4)GlcNAc(b1-4)GlcNAc
# Outline: as §1
# [31] = biological target: Neu5Ac(a2-8)Neu5Ac(a2-8)Neu5Ac(a2-3)[GalNAc(b1-4)]Gal(b1-4)Glc
# Outline: as §1
# [32] = biological target: Neu5Ac9Ac(a2-6)Gal(b1-4)GlcNAc
# Outline: as §1
# [33] = biological target: Neu5Gc(a2-3)Gal(b1-4)Glc
# Outline: as §1
binder,measurement,setting,value
B1,glycan array binding signal (z-score),[1],-0.188
same,glycan array binding signal (z-score),[2],5.12
same,glycan array binding signal (z-score),[3],-0.187
same,glycan array binding signal (z-score),[4],1.68
same,glycan array binding signal (z-score),[5],9.17
same,glycan array binding signal (z-score),[6],5.25
same,glycan array binding signal (z-score),[7],6.29
same,glycan array binding signal (z-score),[8],-0.191
same,glycan array binding signal (z-score),[9],-0.188
same,glycan array binding signal (z-score),[10],-0.185
same,glycan array binding signal (z-score),[11],-0.192
same,glycan array binding signal (z-score),[12],-0.189
same,glycan array binding signal (z-score),[13],-0.197
same,glycan array binding signal (z-score),[14],7.13
same,glycan array binding signal (z-score),[15],-0.196
same,glycan array binding signal (z-score),[16],-0.186
same,glycan array binding signal (z-score),[17],-0.192
same,glycan array binding signal (z-score),[18],-0.19
same,glycan array binding signal (z-score),[19],9.32
same,glycan array binding signal (z-score),[20],4.53
same,glycan array binding signal (z-score),[21],-0.182
same,glycan array binding signal (z-score),[22],-0.189
same,glycan array binding signal (z-score),[23],-0.189
same,glycan array binding signal (z-score),[24],-0.187
same,glycan array binding signal (z-score),[25],-0.168
same,glycan array binding signal (z-score),[26],-0.192
same,glycan array binding signal (z-score),[27],-0.183
same,glycan array binding signal (z-score),[28],-0.177
same,glycan array binding signal (z-score),[29],-0.143
same,glycan array binding signal (z-score),[30],-0.191
same,glycan array binding signal (z-score),[31],-0.167
same,glycan array binding signal (z-score),[32],-0.189
same,glycan array binding signal (z-score),[33],-0.195
